Screening results deposited in PubChem by National Center for Advancing Translational Sciences (NCATS).
GLP1R ag: activates the human GLP-1 receptor | AID 624172 | HEK293 GLP-1R CRE-luciferase, luminescence, 4-6 h; cells express a hypersensitive GLP-1R form | hit rate 0.007% among 380,000 | P43220 | Potency, µM (titrated, usually from 45.6 µM), inactives show at the top dose activation, most hits filed as activators; note: potency is the fitted concentration of half-maximal effect; % of control where 0% means no effect
DRD3 antagonist: blocks the human D3 dopamine receptor. max response, negative = inhibition, %. hit rate 2.5% among 360,000. P35462. D3R cells, DiscoveRx beta-arrestin luminescence, antagonist mode; stronger effect = lower value. AID 652054; in the data active = max response below about -50%; inconclusive = no clear call, values can overlap the other calls; note: % is set by controls: 0 for no effect and ±100 for the full control effect
Target sequence (P35462 whole entry, looked up): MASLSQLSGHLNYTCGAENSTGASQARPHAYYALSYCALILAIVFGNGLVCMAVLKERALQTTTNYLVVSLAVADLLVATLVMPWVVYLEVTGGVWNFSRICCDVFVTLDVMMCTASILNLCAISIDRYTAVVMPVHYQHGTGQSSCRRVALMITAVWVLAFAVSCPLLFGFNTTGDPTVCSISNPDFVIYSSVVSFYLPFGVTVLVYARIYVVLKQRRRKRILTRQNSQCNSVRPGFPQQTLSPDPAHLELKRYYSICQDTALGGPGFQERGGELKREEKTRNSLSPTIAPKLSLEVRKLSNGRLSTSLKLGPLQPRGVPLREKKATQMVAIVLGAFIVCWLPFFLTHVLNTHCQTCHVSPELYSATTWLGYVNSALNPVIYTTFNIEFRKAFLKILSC
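Cells expressing the human receptor were seeded at 1500 cells/well, incubated overnight at 37 degrees C in 5% CO2, then exposed to library compounds with dopamine controls for 90 minutes at 37 degrees C before luminescent detection.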
GLP-1R inv ag: GLP-1 receptor (human) inverse agonism | P43220 | HEK293 GLP-1R CRE-luciferase, luminescence, 24 h; GLP-1R form is constitutively active | Potency, µM (top dose mostly 38.3 µM), without a hit: at the highest dose activity change, negative = inhibition, usual class: inhibitors | hit rate 1.6% among 410,000 | AID 624417; note: potency is the fitted concentration of half-maximal effect; % is set by controls: 0 for no effect and ±100 for the full control effect; nearly all actives have a fitted effect of over 55% in size
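Cells are plated, allowed 12 hours at 37 deg C, then treated with compounds for 24 hr before luciferase detection reagent is added and luminescence is read after 12 min at room temperature. The HEK293 line carries constitutively active GLP-1R with a cAMP-responsive reporter.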
D3 ag: agonists of human D3 dopamine receptor | D3R DiscoveRx beta-arrestin cells, luminescence, 90 min | P35462 | hit rate 0.58% among 410,000 | max activation, %; in the data active = max activation above about 30%; note: 0% is about no effect
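Agonist-mode cell screen: cells plated at 1500/well and incubated overnight at 37 °C, then exposed to library compounds for 90 min at 37 °C. Detection reagent was added for 30–60 min at room temperature, and luminescence was read.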
Active calls of the source: *; ? = inconclusive; . = no result shown; [ ] = dose if it differs, or a comment. A selection: hits, their analogues and other compounds. The true share with any hit is near 4.3%. Unless noted, calls come from the whole dose curve; as a rule, active = well fitted curve in the direction sought with a large enough effect; inconclusive = small, poorly fitted or top-dose-only effect, or another doubt; inactive = no such curve, though single readings can be large; an effect the other way counts as inactive or inconclusive.

SMILES | GLP1R ag | DRD3 antagonist | GLP-1R inv ag | D3 ag
O=C(/C(=N\Nc1ccc([N+](=O)[O-])cc1)Sc1nnnn1-c1ccccc1)c1ccccc1 | -32.2% | -82.1* | ? | -12.8
Cc1ccc(C2C3CN(C(C)C)CC=C3C(C#N)=C(N)C2(C#N)C#N)cc1 (configuration not stated) | -7.8% | -86.1* | ? | -11.3
CCCCCCCC(=O)CC[C@@H]1[C@@H](C/C=C\CCCC(=O)OC(C)C)[C@@H](O)C[C@H]1O | . | . | . | 22.1
CN=c1scc(-c2cccs2)n1/N=C/c1ccc(O)c(O)c1O | 5.6% | 2.6 | 36.0% | 169.5*
CCc1ccc(NC(=O)CN(c2cccc(C)c2)S(C)(=O)=O)cc1 | 6.7% | 8.0 | -26.6% | 34.0*
CC(C)(C)OC(=O)C[C@@H]1C/C=C\C[C@H](CC(=O)N(CCO)Cc2ccccc2)C(=O)NC[C@@H](c2ccccc2)OC1=O | 5.0% | -95.5* | 7.5% | -42.1
COc1ccccc1N1CCN(CCCCOc2ccc(C)cc2C)CC1 | 2.9% | -86.4* | ? | -10.5
C=C1C(=O)C=C2CN(C(=O)c3ccccc3)[C@@](Cc3ccc(F)cc3)(C(=O)OC)[C@@H]12 | -12.6% | -98.9* | ? | -30.5
COc1ccccc1N1CCN(CC(O)COCc2cccs2)CC1 (configuration not stated) | -1.7% | -61.5* | -20.5% | -3.0
COc1ccc(N2CCN(CC(O)COCCOc3ccc(Br)cc3)CC2)cc1 (configuration not stated) | -3.5% | 9.7 | -13.7% | -1.9
COc1ccc(NC(=O)CNS(=O)(=O)c2ccc(Cl)cc2)cc1OC | 2.9% | 60.4 | 0.0% | 0.9
O=C1CCSC2(C(=O)N(Cc3ccccc3)c3ccccc32)N1c1ccccc1 (configuration not stated) | . | . | 11.2µM* | -5.2
COc1cc(C(=O)NCC(c2cccnc2)N2CCc3ccccc32)cc(OC)c1OC (configuration not stated) | . | . | -4.8% | 3.7
O=C(NCCN1CCN(c2ccccc2F)CC1)c1cccn2c(=O)c3ccccc3nc12 | -0.3% | -50.2* | 36.2% | -17.1
Cc1nc2c(-c3ccc(F)cc3)c(C)nn2c(C)c1CCC(=O)NC(C)CCc1ccco1 (configuration not stated) | -1.4% | -7.2 | 7.08µM* | 4.3
O=C(Oc1ccc(N2C(=O)CCC2=O)cc1)c1ccccc1Cl | -4.2% | 1.5 | 17.8% | 0.9
CCN1CCCC1CNC(=O)c1ccc(Sc2ccccc2Cl)c([N+](=O)[O-])c1 (configuration not stated) | 7.0% | -75.0* | 3.16µM* | -14.6
Cc1ccc(C)c(C(C)NC(=O)C2CCCC2)c1 (configuration not stated) | -6.2% | -25.9 | -18.5% | 0.8
CCN(CC)c1ccc(C(=C2C=CC(=[N+](CC)CC)C=C2)c2ccc(N(CC)CC)cc2)cc1 | -4.0% | -18.6 | ? | -9.8
Nc1nc(N=Nc2ccc(O)cc2)cc(=O)[nH]1 | 0.7% | -90.1* | -8.5% | -22.3
C=CCc1ccc(OCCCCNC(C)CC)c(OC)c1 (configuration not stated) | 6.5% | -18.7 | ? | -9.8
COc1cc(/C=C/c2ccc3c([N+](=O)[O-])cccc3n2)ccc1OCC(=O)O | -6.7% | -7.7 | 25.3% | 1.0
Cc1ccc(N=c2ssnc2Cl)cc1 | 3.3% | -26.5 | ? | 14.7
CC1(C)C2CCC1(CS(=O)(=O)N1CCOCC1)C(=O)C2 (configuration not stated) | -7.7% | 14.7 | 0.0% | 36.3*
CCCCC(=O)Nc1ccc2c(c1)nc(CCN1CCN(c3ccccn3)CC1)n2C | -4.0% | -28.4 | 19.3% | 44.0*
SMILES | GLP1R ag | DRD3 antagonist | GLP-1R inv ag | D3 ag
O=C(c1ccc(Cl)c(Cl)c1)N1CCC(=O)N(C(COCc2cccc(Cl)c2)Cc2ccccc2)CC1 (configuration not stated) | -5.0% | 83.7 | 3.98µM* | 2.4
COc1cccc(CC2(CO)CCN(Cc3ccc4cccc(F)c4n3)CC2)c1 | 9.6% | -82.2* | -43.5% | -17.3
CN1C/C(=C/c2ccccc2[N+](=O)[O-])C(=O)/C(=C\c2ccccc2[N+](=O)[O-])C1 | -25.7% | -90.4* | -72.5% | -27.3
CCCc1cc(=O)oc2cc(C)cc(OCC(=O)NC3CC3)c12 | 1.3% | -2.2 | 42.5% | -2.0
COc1ccc(-c2nnc(Nc3nc4c(OC)cccc4s3)o2)cc1 | 22.5% | -9.1 | ? | -3.2
CC1=CC2=C(OC1N(C)C)c1cccc3cccc(c13)C2=O (configuration not stated) | 0.0% | -51.6* | 18.8% | -10.6
CC1C/C(=N/N=C2/NC(=O)CS2)CC(C)(C)C1 (configuration not stated) | 0.1% | 19.3 | ? | 2.4
O=C(Nc1ccc(S(=O)(=O)N2CCOCC2)cc1)c1cc(-c2cc(Cl)ccc2O)n[nH]1 | -5.0% | -8.9 | 3.55µM* | -14.6
Oc1ccccc1Nc1nc(NCc2ccccc2)c2ccccc2n1 | -1.1% | 5.1 | ? | 7.8
CCOc1ccc(CNC(=O)C2Cc3cc(S(=O)(=O)N4CCCCCC4)ccc3N2C(C)=O)cc1 (configuration not stated) | 1.2% | . | 4.6% | 8.2
O=C(COc1ccc(Br)cc1)NNC(=S)NCc1ccccc1 | 7.9% | -67.6* | ? | -10.9
CC(CN1CCN(CC(C)C(=O)c2ccccc2)CC1)C(=O)c1ccccc1 (configuration not stated) | -3.5% | -59.5* | -16.9% | -13.0
CC[n+]1c(/C=C/c2c[nH]c3ccccc23)ccc2cc(C)ccc21 | -7.0% | 0.3 | 10µM* | -12.2
COc1ccc(NC(=O)c2c(NC(=O)c3ccc(Br)cc3)sc3c2CCCC3)cc1 | . | . | ? | -19.0
CCC(CN(C)C)Oc1cc(NCc2ccccc2)c2ncn(C(C)C)c2c1 (configuration not stated) | 0.7% | -55.0* | -18.5% | -18.5
Cc1cc(Cl)ccc1NC(=O)CCS(=O)(=O)c1ccc2c(c1)CC(C)N2C(=O)C1CC1 (configuration not stated) | . | . | -1.5% | 0.4
COCCCNC(=O)C[C@H]1C[C@H](C(=O)N(C(C)C)C(C)C)[C@@]2(C)c3[nH]c4ccc(Cl)cc4c3CCN2C1=O | 3.7% | ? | -2.6% | -17.1
CCC(=O)N1c2ccccc2CC1C(=O)NCc1ccccc1Cl (configuration not stated) | . | . | -12.5% | -7.7
c1ccc(OCc2nc(-c3ccncc3)no2)cc1 | 0.9% | 5.3 | 2.1%[0.307 µM] | -2.7
COc1ccccc1N(C)S(=O)(=O)c1ccc(C(=O)Nc2cccc(Br)c2)cc1 | 5.3% | -10.6 | ? | -9.1
COc1cc(/C=C2/C(=O)NN(c3ccccc3)C2=O)cc(Br)c1O | -1.8% | 32.1 | ? | -0.2
O=C(Nc1ccc2c(c1)OCCO2)C(CCc1ccccc1)N1CCN(c2ccc(F)cc2)CC1 (configuration not stated) | -6.0% | 10.0 | ? | 4.5
O=C1[C@@H]2[C@H]3CC[C@H](C3)[C@@H]2C(=O)N1CCCCN1CCN(c2ncccn2)CC1 | -4.1% | . | . | -10.0
CC(=O)C1=C(O)C(=O)N(c2cc(C(C)(C)C)on2)C1c1ccc(Br)cc1 (configuration not stated) | 2.9% | -22.7 | 8.91µM* | -20.3
OC(c1ccccc1)(c1ccccc1)C1CCN(CCCOc2ccc3c(c2)CCCC3)CC1 | -30.3% | -16.7 | 7.94µM* | 5.1
CCOC(=O)c1ccc(NC(=O)CN2CCc3ccccc3C2)cc1 | 10.5% | -61.5* | 0.0% | -5.3
FC(F)(F)c1nnc(-c2ccccc2)nc1Sc1ccc(Cl)cc1 | -12.4% | -93.1* | 2.5% | -9.0
